# Most compounds without a hit are left out; they make up all but 10% or so of the library.
# LMNA splice mod: qHTS Assay for Modulators of Lamin A Splicing; hit rate 0.01% among 200,000; HeLa LMNA splicing GFP/RFP minigene ratio, 48 h; Potency, µM (highest dose often 46.1 µM), inactives show at the highest dose ratio change, negative = inhibition, most hits filed as inhibitors; AID 1487, 2009; active means well fitted inhibition curve with a large enough effect in the signal ratio, with a control signal flat, not every such curve was filed as active; inconclusive means small, poorly fitted or top-dose-only effect, or effect the other way, or a change in a side signal; the % refers to the signal ratio; further: potency means the concentration at half of the fitted maximal effect
#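 Read-out is the ratio of GFP to DsRed2 object intensity, acquired by 488 nm laser-scanning cytometry on HeLa lamin A-EGFP minigene reporter cells. Compound incubation 48 hrs at 37 °C in Opti-MEM with 2% FBS; DMSO 0.5% final.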
# HPGD inh: qHTS Assay for Inhibitors of HPGD (15-Hydroxyprostaglandin Dehydrogenase) | Potency, µM, for the others: top-dose activity change, negative = inhibition, usual class: inhibitors | purified HPGD, NADH fluorescence kinetic, PGE2 substrate | 15-hydroxyprostaglandin dehydrogenase [NAD(+)] (Homo sapiens), P15428 | hit rate 4.3% among 150,000; further: potency means the concentration at half of the fitted maximal effect
#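 NADH formation kinetics: reaction with 30 uM PGE2 and 1 mM NAD+ (final), 20 nM enzyme, Tris-HCl pH 8 with Tween 20, after 15 min compound preincubation at room temperature. Fluorescence change, last versus first of five reads.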
# ALDH1A1 block: qHTS Assay for Inhibitors of Aldehyde Dehydrogenase 1 (ALDH1A1). Aldehyde dehydrogenase 1A1 (Homo sapiens), P00352. Purified ALDH1A1, NADH fluorescence, propionaldehyde substrate. Potency, µM (top dose mostly 75.3 µM), without a hit: at the top dose activity, negative = inhibition, most hits filed as inhibitors. hit rate 7.3% among 220,000. AID 1030, 2008;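 further: potency means the concentration at half of the fitted maximal effect; plate controls were no enzyme wells and a reference inhibitor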
# 12-hLO inh: qHTS Assay for Inhibitors of 12-hLO (12-human lipoxygenase); Polyunsaturated fatty acid lipoxygenase ALOX12 (Homo sapiens), P18054; purified 12-hLO, xylenol orange hydroperoxide absorbance; Potency, µM (series often up to 57.1 µM), for the others: at the highest dose activity change, negative = inhibition, hits mostly inhibitors; hit rate 0.12% among 150,000; AID 1452, 2008; active means well fitted inhibition curve with a large enough effect; inconclusive means small, poorly fitted or top-dose-only effect; further: potency means the concentration at half of the fitted maximal effect; nearly all actives have a fitted effect of over 55% in size
# Target sequence (P18054 whole entry, looked up): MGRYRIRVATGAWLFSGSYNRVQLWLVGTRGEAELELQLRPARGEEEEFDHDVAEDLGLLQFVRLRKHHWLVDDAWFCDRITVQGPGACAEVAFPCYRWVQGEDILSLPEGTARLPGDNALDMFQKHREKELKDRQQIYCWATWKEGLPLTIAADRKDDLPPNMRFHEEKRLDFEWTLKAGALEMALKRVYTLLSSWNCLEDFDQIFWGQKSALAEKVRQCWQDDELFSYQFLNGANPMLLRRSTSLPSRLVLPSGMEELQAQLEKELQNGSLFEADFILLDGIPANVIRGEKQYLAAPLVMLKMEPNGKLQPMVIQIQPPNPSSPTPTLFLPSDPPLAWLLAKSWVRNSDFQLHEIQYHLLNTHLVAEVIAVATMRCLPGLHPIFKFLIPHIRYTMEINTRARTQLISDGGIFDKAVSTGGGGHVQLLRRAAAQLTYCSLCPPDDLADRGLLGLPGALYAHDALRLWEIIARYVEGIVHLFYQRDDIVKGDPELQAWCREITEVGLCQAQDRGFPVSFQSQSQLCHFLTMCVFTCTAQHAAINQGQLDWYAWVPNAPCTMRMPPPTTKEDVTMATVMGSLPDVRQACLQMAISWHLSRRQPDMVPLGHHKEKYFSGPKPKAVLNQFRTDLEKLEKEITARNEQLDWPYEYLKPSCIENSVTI
#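 Hydroperoxide formation by human 12-lipoxygenase from 40 uM arachidonic acid was followed colorimetrically via ferric-xylenol orange complex, using the 573/405 nm absorbance ratio. Enzyme concentration was 150 nM, with 30 min reaction at room temperature.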
# PNC inhibitor: High Content Assay for Compounds that inhibit the Assembly of the Perinucleolar Compartment | PC3M PTB-GFP, PNC prevalence imaging, 16 h; hits give low values | AID 2417, 2010 | hit rate 3.1% among 140,000 | activity change (PNC), negative = inhibition, % at 10 µM;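 active means readout at or below -70, meaning at least 70% loss of cells showing the perinucleolar compartment, a nuclear body marking cancer cells; inconclusive means readout between -30 and a set limit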;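 further: plate controls were DMSO wells for no effect and camptothecin positive control wells for full effect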
#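 PC3M cells stably expressing PTB-GFP, 750–1000 cells/well, treated 16 h at 37 °C with compound (23 nl of library stock), in duplicate. After paraformaldehyde fixation and Hoechst stain, imaged at 20x; PNC prevalence scored by image analysis.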
# The depositor's hits bear a star; u = inconclusive; x = no result shown; ! = a repeat was not active; [ ] = dose if it differs, or a comment. Unless noted, the call rests on the fitted dose curve; in most records, active means well fitted inhibition curve with a large enough effect (not every such curve was filed as active); inconclusive means small, poorly fitted or top-dose-only effect, or another doubt; inactive means no such curve, though single readings can be large or run the other way. Unless noted, on the % scale 0 is the no-effect control and ±100 the full control effect.
SMILES,LMNA splice mod,HPGD inh,ALDH1A1 block,12-hLO inh,PNC inhibitor
O=C(N/N=C1\CC2CC=CC12)c1ccccc1Cl (configuration not stated),-9.6%[46 µM],x,-6.2%,x,x
Cc1ccc2[nH]c(=O)c(CN(C(=O)c3cccs3)c3ccccc3)cc2c1,u,-1.6%,5.2%,-0.3%,-85.1*
COc1cc(CNc2ccc3c(c2)CCC3)cc(OC)c1O,-14.8%,-27.2%,20µM*,-6.8%,-20.4
CCCc1nc(SCc2ccc(Cl)cc2Cl)n[nH]1,1.2%,15.8µM*,4.1%,-0.8%,1.4
CCN1/C(=C/C(=O)c2ccco2)Sc2ccccc21,8.8%,-19.6%,25.1µM*,u,-4.1
CC(=Nc1ccccc1)C1=C(O)COC1=O,5.0%,-9.1%,5.62µM*,u,47.3
COc1ccc(S(=O)(=O)N2CCCC(C(=O)NC3CCCCC3)C2)cc1 (configuration not stated),6.0%,-16.6%,7.7%,0.6%,-102.2*
S=C(Nc1ccc(Oc2ccccc2)cc1)NC1CCCC1,-33.3%,-6.0%,-9.8%,14.1µM*,u
Cc1ccc(NC(=O)c2sc3ncn(Cc4cccc(F)c4)c(=O)c3c2C)c(Br)c1,15.3%[46 µM],x,x,x,x
CCN(CC)C(=O)c1c[nH]c2ccc(S(=O)(=O)Nc3cc(C)cc(C)c3)cc2c1=O,0.6%,-2.6%,-2.7%,-4.5%,6.5
Cc1cc(C)cc(NC(=S)/C(=C(\[O-])c2ccc(Cl)s2)[n+]2cccc(C)c2)c1,-23.4%[46 µM],x,25.1µM*,x,x
CCCCn1c2ccc(F)cc2c2nnc(NN)nc21,u,x,2.24µM*,x,x
CC(=O)c1ccc(N2CCN(C(=O)c3cc(S(=O)(=O)N4CCCCCC4)cn3C)CC2)cc1,5.9%[46 µM],x,x,x,x
COc1ccccc1CNC(=O)c1ccc2c(c1)N(Cc1cc(C)ccc1C)C(=O)c1ccccc1S2,-13.7%[46 µM],x,x,x,x
Cc1cc(N2CCOCC2)nc2ccc(Cc3ccc4nc(N5CCOCC5)cc(C)c4c3)cc12,x,u,u,6.7%[11.4 µM],x
O=C(O)c1ccc(N2C(=O)CC(N3CCC(c4nc5ccccc5[nH]4)CC3)C2=O)cc1 (configuration not stated),-12.0%[46 µM],x,31.6µM*,x,x
CCN(CC)S(=O)(=O)c1ccc(N2CCOCC2)c(NC(=O)Cc2ccccc2)c1,-10.5%,-9.4%,12.6µM*,5.2%,75.4
O=C(C1CCN(S(=O)(=O)c2ccc(-n3cnnn3)cc2)CC1)N1CCN(c2ccccc2)CC1,5.2%,-9.3%,28.2µM*,-4.3%,u
O=C(O)C1CCCN1S(=O)(=O)c1ccc2ccccc2c1 (configuration not stated),-11.0%,u,79.1%,7.4%,-100.0*
O=[N+]([O-])c1ccc(CSCc2ccc(Cl)cc2)cc1,x,-10.3%,-2.4%[13.5 µM],-6.8%[11.4 µM],x
COC/C=C/C1=CC2=CC(=O)C(C)(OC(=O)c3cnc4ccccc4n3)C(=O)C2=CN1c1cccc(C#N)c1 (configuration not stated),-19.3%[9.22 µM],-3.7%,-8.7%[13.5 µM],-5.8%[11.4 µM],x
CCOC(=O)c1c(NC(=O)C2=C(C)NC(=S)NC2c2ccc(F)cc2)sc(C)c1C (configuration not stated),u,u,14.1µM*,u,-28.8
CCOC(=O)c1sc(N(Cc2ccccc2)C(=O)CSc2ncn[nH]2)nc1C,2.7%,-25.9%,4.47µM*,-2.4%,u
COc1cc(-c2nnc(SCC(=O)N3c4ccccc4Sc4ccccc43)o2)cc(OC)c1OC,u,-24.2%,-16.2%,5.6%,10.1
O=C(C1CC(c2ccc(F)cc2)=NO1)N1CCCCC1 (configuration not stated),-1.3%,-14.7%,0.6%,-2.9%,u
SMILES,LMNA splice mod,HPGD inh,ALDH1A1 block,12-hLO inh,PNC inhibitor
CC1=C(C(=O)Nc2ccccn2)C(c2ccccc2Cl)NC(=S)N1 (configuration not stated),x,x,2.51µM*,x,x
COc1ccc(CC(=O)NNC(=O)Cc2ccc(OC)cc2)cc1,x,x,-9.4%,x,x
NC1=NC(=O)CC(C(=O)NCc2ccccc2)S1 (configuration not stated),0.0%,-2.4%,17.8µM*,-1.5%,-10.9
O=C(NC1CCCCC1)C(c1ccncc1)N(Cc1ccccc1)C(=O)c1ccc(-c2ccccc2)[nH]1 (configuration not stated),u,-16.7%,22.4µM*,4.2%,99.8
Cc1cc(C(=O)N/N=C2\CC(=O)CC(C)(C)C2)c(C)n1-c1ccccc1,u,-21.6%,u,-6.1%,-94.6*
O=C1CC(SCc2nc3ccccc3[nH]2)C(=O)N1c1ccc(F)c(Cl)c1 (configuration not stated),8.8%,22.4µM*,5.01µM*,-7.6%,12.6
COc1ccc(N2CC(NC(=O)CCCc3ccccc3)CC2=O)cc1 (configuration not stated),21.0%[46 µM],x,x,x,x
Cn1ncc(Cl)c1C(=O)NCc1cc(C(C)(C)C)n[nH]1,u,17.8µM*,-8.3%,2.6%,11.7
N#Cc1c2n(c3c(=S)nc[nH]c13)CCCCC2,12.6%,-26.6%,18.9µM*,-20.7%,-6.7
Cc1cc(Cl)ccc1NC(=O)CCCN1C(=O)CCC1=O,6.0%,0.6%,3.9%,3.0%,4.6
CC(C)Oc1ccc(CNC(=O)CCCn2c(=O)c3cccn3c3ccccc32)cc1,8.1%[46 µM],x,x,x,x
CC(C)CN1CC2(CCN(C(=O)c3ccco3)CC2)C1,x,-11.8%,11.9%,3.2%,x
CCCCC(CC)CNC(=O)CN1C(=O)CSc2ccc(S(=O)(=O)N3CCOCC3)cc21 (configuration not stated),2.3%[46 µM],x,x,x,x
CCOCCCNC(=O)c1ccccc1Br,2.3%,10µM*,8.6%,-0.9%,-22.5
CC(=O)OC[C@H]1O[C@@H](ON=C(C)C)[C@H](OC(C)=O)[C@@H](OC(C)=O)[C@H]1OC(C)=O,x,x,0.8%[13.5 µM],x,x
Cc1ccccc1N(C)S(=O)(=O)c1ccc2[nH]cc(C(=O)NCC3CCCO3)c(=O)c2c1 (configuration not stated),-11.7%,u,u,-2.9%,-84.4*
NC(C(=O)O)c1ccc(P(=O)(O)O)cc1 (configuration not stated),x,x,5.5%,x,x
O=C(CSc1ncn(-c2ccccc2)n1)Nc1ccc(Br)cn1,19.7%,28.2µM*,u,-9.4%,-11.0
Cc1cc(C)nc(/N=C(\N)Nc2ccccc2-c2ccccc2)n1,u,x,8.3%,x,x
CC(C)CCCC(C)C1CCC2C3CC=C4CC(=O)CC[C@@]4(C)C3CC[C@@]12C (some centres not stated),12.8%,-9.8%,-3.1%,-1.9%,x
O=C(O)c1ccccc1C(=O)Nc1ccc(S(=O)(=O)Nc2nccs2)cc1,-10.7%,-13.0%,-0.7%,0.6%,x

# Bioassay records: PubChem, National Center for Advancing Translational Sciences (NCATS)
